Source: PubChem BioAssay AID1159506 (National Center for Advancing Translational Sciences (NCATS), 2015)
Whole data set: some 59,000 sequences, median the read-out near -0.00055, cut for the lowest 2% near -2. Many of the other results were omitted from the sample, so the lowest values are more common in it than they were.

Assay: Identification of proteins required for the processing of the EWS-FLI1 nascent transcript;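 further: robust z of luciferase light less the median z of siRNAs with the same seed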
Settings: TC32 Ewing sarcoma NR0B1-luc vs CMV-luc (EWS-FLI1 target promoter against control promoter), 48 h; screened at 20 nM (by protocol)
Outline: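 Parallel TC32-NR0B1-luc and TC32-CMV-luc reverse transfections with 20 nM siRNA in RPMI-1640/10% FBS, luciferase measured 48 h later. Seed-adjusted z-scores from normalized, z-score-MAD transformed data; AllStars negative and siGL4 controls on each plate.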

First: UCUAAUACAAGGUUCAUAU against SNRPEP2
Second: UCAAUGCUCAGGGAACUGC against C1orf216
The seed-corrected z-score of the first is lower: -2.56 for the first, 2.53 for the second.

Going from ACCUUAGUAAGAUCCAUUC against OSBPL9 to UCAAACACGAUGGAGGUCC against SLC29A4, the seed-corrected z-score falls from 0.727 to -0.131.

First: AAAGACACCGUAGCUGAGG against MFNG
Second: UUUGUCAUUACCCGAACUG against RNASE11
The seed-corrected z-score of the first is lower: -0.181 for the first, 0.455 for the second.

Compared with UAAGGCUCCAGCAUAACAG against MIR924HG, AUCUUGGUCACUGGAGGCG against SFRP5 is lower in seed-corrected z-score: 0.428 for the first, -3.64 for the second.

Going from UACAAGUCAAGCUCUCACA against LOC727799 to AAUAGAACAAGGACAGGAC against SAYSD1, the seed-corrected z-score falls from -0.236 to -1.61.

First: AAUGUGCUUAGCGCAGGUG against LINC01530
Second: UCAUUGUUGAUUUGGUCUC against 3-Sep
The seed-corrected z-score of the first is lower: 0.0903 for the first, 1.43 for the second.

Compared with UCUAGAGUUAGGGUAUCUG against ARMC5, UGAUGGUCACAAUCCUCUC against PCBP3 is lower in seed-corrected z-score: 0.117 for the first, -2.79 for the second.

Going from UUUUCUUGCGUAUGAAUUC against ZNF302 to UCUUGUUCCACCACGUCUC against GRID2, the seed-corrected z-score falls from 0.913 to 0.102.

First: AGUGGGUAGAUUCCAUUCC against NRBP2
Second: UGUAGGAUCUGUCUCCAGG against LOC728587
The seed-corrected z-score of the first is lower: -2.82 for the first, -0.669 for the second.

First: UUCGAUGAAAUGAUUUUCC against ZNF418
Second: UGAUCAUCAGCGGUGAGGC against HMGB3P19
The seed-corrected z-score of the first is higher: 0.719 for the first, -1.07 for the second.

Going from AAAGUCUCCAGUACGAUGU against MROH3P to UUGCUGAACAGAUCAGUCC against ELF5, the seed-corrected z-score falls from 1.9 to -0.256.

First: AAGUUCAUAAGAUUCCAUG against MGP
Second: UCAGUUUGUAGUCAGAGCC against AP3S2
The seed-corrected z-score of the first is lower: 0.212 for the first, 0.309 for the second.

First: UCAUCAUCAAUCACGGACG against BAP1
Second: UGUCUGUUGAUGGCCAAGC against AMELX
The seed-corrected z-score of the first is lower: -2.03 for the first, 0.157 for the second.

Going from UCUGCGAUCAGUACCACUG against RBBP4 to ACAGGGUUAAAAUUGUCCG against M6PR, the seed-corrected z-score falls from 0.278 to -0.318.

Compared with UCAAUGUUCACCACACGGC against PLEKHH1, UUUGUUAGGAGCUUGUAGG against C1GALT1C1 is higher in seed-corrected z-score: -2.41 for the first, 1.55 for the second.

Compared with UAUAUCAUCAAGCGUAACC against TCF20, UCGUUGUAUACUUUGGUGC against PRKAR2B is higher in seed-corrected z-score: -1.21 for the first, -0.139 for the second.

Going from UAUGCUGUCGGAUGAGUCC against ATF1 to UAUUGUCAAAUGAAGGUGG against TREML1, the seed-corrected z-score rises from 0.345 to 0.93.

First: UUGGUAUCAUCUUCUGUAG against PLXDC2
Second: UUUCUGACCACGUCUAGCA against PEX11B
The seed-corrected z-score of the first is lower: -0.075 for the first, 0.368 for the second.

Compared with UGAGUGUAGAGCAGCCACU against NEU2, UGAGCUACCAUAUGCUUCA against RBMY1F is higher in seed-corrected z-score: -2.8 for the first, -0.266 for the second.

Compared with AUCCUCACCAUGGACAACG against CELA3A, UUUUUGAACAUGGUAACAG against RPL31P7 is higher in seed-corrected z-score: -0.518 for the first, 1.16 for the second.

First: AAGUGGUCAAAAUCCGCUC against LOC728613
Second: AAAGUCAGCACUUCGAUCC against MCTP1
The seed-corrected z-score of the first is higher: -1.66 for the first, -2.38 for the second.

Compared with UAUGUUGUCACGCAGCACU against HIST1H4F, UUGGUUAUUCGAAGAGCUG against ME1 is lower in seed-corrected z-score: 1.31 for the first, -0.246 for the second.

Going from UGUCAUUUUUCUUCGGUUC against PWP2 to UGAAUGGACAGUAUCUCUG against CCDC54, the seed-corrected z-score falls from 0.885 to -0.774.

First: AAUCUGCUUCUUUAAGUCG against RBBP6
Second: UUUCUGUCCAGGAAAUCUC against RWDD4
The seed-corrected z-score of the first is lower: -2.31 for the first, -0.311 for the second.

Going from UCAGUGGAAGGAAUCCUCA against OR13C8 to UUAUUGUCAAGUUCUGAUG against EFCAB14, the seed-corrected z-score falls from 1.06 to 0.0178.

Going from UUCUGUUCUACCUCGCUUC against WDR60 to UCUGGAGUUCUCAUUAGAC against IRF7, the seed-corrected z-score rises from -1.36 to 0.205.

Compared with AUACGUAUCCCGGACGCAG against SLC25A47, AGGGUAUUUACCUUCUUGC against LOC729696 is lower in seed-corrected z-score: 2.25 for the first, -2.56 for the second.

First: UCCCAUACCAUCCACAGUG against SGCZ
Second: AAGACUUCCAUCUAAGAUC against SLC39A11
The seed-corrected z-score of the first is higher: 0.248 for the first, -1.62 for the second.

Compared with AAUCUUCACAUCAUUCUGG against TMEM70, AUUGAUGUCAAUCACAUGC against PCDHGA3 is lower in seed-corrected z-score: -0.646 for the first, -0.895 for the second.

Going from UUUCAUGCGACGGUUUUGG against HOXC4 to UGACUGUUGCUCCACUUCC against SH2D3A, the seed-corrected z-score rises from -0.731 to -0.425.

Going from AGUCUUAUCAGCACCCUUU against MTPN to AUCCGGUACACCAUGUGGU against CYTH2, the seed-corrected z-score rises from -11.9 to -0.326.

Going from UAUGAUGGAGGCGUAGUUC against MYCL to AAUGAUAUCUGUGAUCGCC against RABGEF1, the seed-corrected z-score falls from 0.678 to -0.242.

Compared with UUCGUUCAGUGGGUUGUCC against SYNGR1, UUCCCUUUCACGUCCAUGU against WFIKKN2 is higher in seed-corrected z-score: -0.497 for the first, -0.0396 for the second.
